Unmarked numbers belong to inactive results.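 The calls were made as follows: active = binding inhibited by at least 50%, or stimulated by at least 50%, shown as inhibition of -50% or lower; inactive = the rest.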
System: Imidazoline I2 Central
Assay: radioligand displacement at 30 receptors – biochemical, Panlabs HitProfilingScreen, selectivity assay for AVPR1a antagonist project, profiling panel (AID 743088)
Conditions: 30 targets, at 10 µM, hits give high values

O=C(C1CCN(c2ccc(Cl)cn2)CC1)N(CC1CC1)c1ccc(Cl)cc1
inhibition of binding: 27%
